Data: PubChem BioAssay AID1159580 (chemical genetic matrix, 2015)
Where “and” joins values, the source holds several entries; their conditions need not be identical. Identical values can stand only once. Hit rate of the full screen: of about 5,500 compounds, about 2,000 (36%) were called active. About 18% were inconclusive and are not listed. The list shows a part of the results. A number with no mark means an inactive call. Cut-off read from the data, not from the text of the source: active = normalized growth mostly below about 0.91 (no sharp cut-off); inconclusive = no clear call, values can overlap the other calls; inactive = mostly above about 0.92.

Assay: chemical genetic growth profiling, strain panel (AID 1159580);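 note: tested at 20 µM; growth read once vehicle control cultures reached saturation at 30 °C; 1 = growth at the plate median or of vehicle wells; lower values mean less growth of the strain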
Conditions: S. cerevisiae deletion strains, growth OD

## CC1(C)C(=O)C=C[C@@]2(C)C1C=C[C@]1(C)C2CC[C@@]2(C)[C@H](c3ccoc3)OC(=O)C3OC321 (some centres not stated)
Locus YAL013W, strain DEP1, hits give low values
  normalized growth: 0.949
Locus YAL021C, strain ccr4, hits give low values
  normalized growth: 1.02
Locus YAL026C, strain drs2, hits give low values
  normalized growth: 0.972
Locus YAL030W, strain snc1, hits give low values
  normalized growth: 0.985
Locus YBL061C, strain skt5, hits give low values
  normalized growth: 0.974
Locus YBR009C, strain hhf1, hits give low values
  normalized growth: 0.915
Locus YBR021W, strain FUR4, hits give low values
  normalized growth: 1.01
Locus YBR023C, strain chs3, hits give low values
  normalized growth: 0.981
Locus YBR171W, strain sec66, hits give low values
  normalized growth: 0.971
Locus YBR229C, strain ROT2, hits give low values
  normalized growth: 0.986
Locus YBR231C, strain swc5, hits give low values
  normalized growth: 1
Locus YBR279W, strain paf1, hits give low values
  normalized growth: 0.964
Locus YCL011C, strain gbp2, hits give low values
  normalized growth: 0.981
Locus YCL016C, strain dcc1, hits give low values
  normalized growth: 0.98
Locus YCL029C, strain bik1, hits give low values
  normalized growth: 0.986
Locus YCL061C, strain MRC1, hits give low values
  normalized growth: 0.971
Locus YCL069W, strain vba3, hits give low values
  normalized growth: 1
Locus YCR088W, strain abp1, hits give low values
  normalized growth: 1
Locus YDL005C, strain med2, hits give low values
  normalized growth: 0.988
Locus YDL035C, strain GPR1, hits give low values
  normalized growth: 0.979
Locus YDL040C, strain nat1, hits give low values
  normalized growth: 1
Locus YDL074C, strain BRE1, hits give low values
  normalized growth: 0.862
Locus YDL101C, strain DUN1, hits give low values
  normalized growth: 0.957
Locus YDL134C, strain PPH21, hits give low values
  normalized growth: 0.948
Locus YDL185W, strain tfp1, hits give low values
  normalized growth: 0.998
Locus YDL192W, strain arf1, hits give low values
  normalized growth: 0.94
Locus YDR001C, strain nth1, hits give low values
  normalized growth: 0.991
Locus YDR069C, strain doa4, hits give low values
  normalized growth: 1
Locus YDR101C, strain arx1, hits give low values
  normalized growth: 0.978
Locus YDR137W, strain rgp1, hits give low values
  normalized growth: 0.663 (active)
Locus YDR150W, strain NUM1, hits give low values
  normalized growth: 0.996
Locus YDR159W, strain sac3, hits give low values
  normalized growth: 0.843 (active)
Locus YDR162C, strain NBP2, hits give low values
  normalized growth: 0.888
Locus YDR195W, strain ref2
  normalized growth: 1.02
Locus YDR297W, strain sur2, hits give low values
  normalized growth: 0.985
Locus YDR318W, strain mcm21, hits give low values
  normalized growth: 0.939
Locus YDR334W, strain swr1, hits give low values
  normalized growth: 0.983
Locus YDR335W, strain msn5, hits give low values
  normalized growth: 0.998
Locus YDR388W, hits give low values
  normalized growth: 0.984
Locus YDR392W, strain spt3, hits give low values
  normalized growth: 0.314 (active)
Locus YDR502C, strain sam2, hits give low values
  normalized growth: 0.948
Locus YEL003W, strain gim4, hits give low values
  normalized growth: 0.979
Locus YEL037C, strain rad23, hits give low values
  normalized growth: 0.992
Locus YEL061C, strain CIN8 (second series), hits give low values
  normalized growth: 0.997
Locus YEL061C, strain CIN8, hits give low values
  normalized growth: 0.983
Locus YER015W, strain faa2, hits give low values
  normalized growth: 0.985
Locus YER016W, strain bim1, hits give low values
  normalized growth: 0.993
Locus YER110C, hits give low values
  normalized growth: 0.986
Locus YER111C, strain swi4, hits give low values
  normalized growth: 0.994
Locus YER155C, strain BEM2 (second series), hits give low values
  normalized growth: 0.894
Locus YER155C, strain BEM2, hits give low values
  normalized growth: 0.953
Locus YER167W, strain BCK2, hits give low values
  normalized growth: 0.976
Locus YFR010W, strain ubp6, hits give low values
  normalized growth: 1
Locus YGL078C, strain dbp3, hits give low values
  normalized growth: 0.993
Locus YGL086W, strain mad1, hits give low values
  normalized growth: 0.948
Locus YGL167C, strain pmr1, hits give low values
  normalized growth: 0.967
Locus YGL173C, strain kem1, hits give low values
  normalized growth: 0.97
Locus YGL227W, strain vid30, hits give low values
  normalized growth: 0.991
Locus YGL240W, strain doc1, hits give low values
  normalized growth: 1.02
Locus YGL248W, strain PDE1, hits give low values
  normalized growth: 0.974
Locus YGL253W, strain hxk2, hits give low values
  normalized growth: 0.992
Locus YGR135W, strain pre9, hits give low values
  normalized growth: 0.953
Locus YGR252W, strain gcn5, hits give low values
  normalized growth: 0.912
Locus YHR013C, strain ard1, hits give low values
  normalized growth: 0.916
Locus YHR027C, strain rpn1, hits give low values
  normalized growth: 0.971
Locus YHR030C, strain SLT2, hits give low values
  normalized growth: 0.915
Locus YHR079C, strain IRE1 (second series), hits give low values
  normalized growth: 0.977
Locus YHR079C, strain IRE1, hits give low values
  normalized growth: 0.943
Locus YHR094C, strain hxt1, hits give low values
  normalized growth: 0.989
Locus YHR129C, strain ARP1, hits give low values
  normalized growth: 0.926
Locus YHR142W, strain chs7, hits give low values
  normalized growth: 0.987
Locus YHR200W, strain rpn10, hits give low values
  normalized growth: 0.986
Locus YIL066C, strain RNR3, hits give low values
  normalized growth: 0.897
Locus YIL073C, strain SPO22, hits give low values
  normalized growth: 0.953
Locus YIL125W, strain kgd1, hits give low values
  normalized growth: 0.993
Locus YIR030C, strain dcg1, hits give low values
  normalized growth: 0.98
Locus YJL092W, strain hpr5, hits give low values
  normalized growth: 0.997
Locus YJL095W, strain BCK1 (second series), hits give low values
  normalized growth: 0.967
Locus YJL095W, strain BCK1, hits give low values
  normalized growth: 0.799 and 0.923
Locus YJL115W, strain asf1, hits give low values
  normalized growth: 1
Locus YJL129C, strain trk1, hits give low values
  normalized growth: 0.867 (active)
Locus YJL134W, strain LCB3, hits give low values
  normalized growth: 0.997
Locus YJL154C, strain vps35, hits give low values
  normalized growth: 0.995
Locus YJL164C, strain tpk1, hits give low values
  normalized growth: 0.967
Locus YJL166W, strain qcr8, hits give low values
  normalized growth: 0.919
Locus YJL168C, strain set2, hits give low values
  normalized growth: 0.964
Locus YJL187C, strain SWE1 (second series), hits give low values
  normalized growth: 0.951
Locus YJL187C, strain SWE1, hits give low values
  normalized growth: 0.987
Locus YJR066W, strain TOR1, hits give low values
  normalized growth: 0.894
Locus YKL009W, strain mrt4, hits give low values
  normalized growth: 0.995
Locus YKL068W, hits give low values
  normalized growth: 0.998
Locus YKL085W, strain MDH1 (second series), hits give low values
  normalized growth: 0.985
Locus YKL085W, strain MDH1, hits give low values
  normalized growth: 0.985
Locus YKL160W, strain elf1, hits give low values
  normalized growth: 0.973
Locus YKL190W, strain CNB1, hits give low values
  normalized growth: 0.992
Locus YKR001C, strain vps1, hits give low values
  normalized growth: 0.949
Locus YKR026C, strain gcn3, hits give low values
  normalized growth: 0.995
Locus YKR091W, strain srl3, hits give low values
  normalized growth: 0.992
Locus YLL001W, strain dnm1, hits give low values
  normalized growth: 0.99
Locus YLL026W, hits give low values
  normalized growth: 0.986
Locus YLL041C, strain sdh2, hits give low values
  normalized growth: 0.989
Locus YLR027C, strain aat2, hits give low values
  normalized growth: 0.959
Locus YLR039C, strain RIC1, hits give low values
  normalized growth: 0.624 (active)
Locus YLR058C, strain SHM2, hits give low values
  normalized growth: 0.97
Locus YLR102C, strain apc9, hits give low values
  normalized growth: 0.992
Locus YLR113W, strain HOG1, hits give low values
  normalized growth: 0.957
Locus YLR221C, strain rsa3, hits give low values
  normalized growth: 0.959
Locus YLR258W, strain gsy2, hits give low values
  normalized growth: 0.997
Locus YLR262C, strain YPT6 (second series), hits give low values
  normalized growth: 0.67 (active)
Locus YLR268W, strain sec22, hits give low values
  normalized growth: 0.911
Locus YLR320W, strain mms22, hits give low values
  normalized growth: 0.838 (active)
Locus YLR330W, strain CHS5, hits give low values
  normalized growth: 0.954
Locus YLR342W, strain FKS1, hits give low values
  normalized growth: 0.924
Locus YLR357W, strain rsc2, hits give low values
  normalized growth: 1.03
Locus YLR370C, strain arc18, hits give low values
  normalized growth: 0.988
Locus YLR371W, strain rom2, hits give low values
  normalized growth: 0.933
Locus YLR384C, strain iki3, hits give low values
  normalized growth: 0.99
Locus YLR418C, strain cdc73, hits give low values
  normalized growth: 0.655 (active)
Locus YML016C, strain PPZ1, hits give low values
  normalized growth: 0.991
Locus YML032C, strain rad52, hits give low values
  normalized growth: 0.944
Locus YML120C, strain ndi1, hits give low values
  normalized growth: 0.994
Locus YML124C, strain tub3, hits give low values
  normalized growth: 0.983
Locus YMR058W, strain fet3, hits give low values
  normalized growth: 0.976
Locus YMR078C, strain ctf18, hits give low values
  normalized growth: 0.956
Locus YMR125W, strain sto1, hits give low values
  normalized growth: 0.969
Locus YMR129W, hits give low values
  normalized growth: 0.984
Locus YMR205C, strain PFK2, hits give low values
  normalized growth: 0.841 (active)
Locus YMR223W, strain ubp8, hits give low values
  normalized growth: 0.963
Locus YMR231W, strain pep5, hits give low values
  normalized growth: 0.964
Locus YMR307W, strain GAS1, hits give low values
  normalized growth: 0.81
Locus YNL067W, strain RPL9B, hits give low values
  normalized growth: 0.973
Locus YNL071W, strain lat1, hits give low values
  normalized growth: 0.695 (active)
Locus YNL183C, strain NPR1, hits give low values
  normalized growth: 0.921
Locus YNL209W, strain ssb2, hits give low values
  normalized growth: 0.984
Locus YNL233W, strain BNI4, hits give low values
  normalized growth: 0.955
Locus YNL248C, strain rpa49, hits give low values
  normalized growth: 0.978
Locus YNL250W, strain rad50, hits give low values
  normalized growth: 0.987
Locus YNL271C, strain bni1, hits give low values
  normalized growth: 0.983
Locus YNL298W, strain CLA4, hits give low values
  normalized growth: 0.989
Locus YNL307C, strain MCK1, hits give low values
  normalized growth: 0.867 (active)
Locus YNL322C, strain KRE1 (second series), hits give low values
  normalized growth: 1.01
Locus YNL322C, strain KRE1, hits give low values
  normalized growth: 0.983
Locus YNR049C, strain mso1, hits give low values
  normalized growth: 0.985
Locus YNR052C, strain pop2, hits give low values
  normalized growth: 0.951
Locus YOL006C, strain TOP1, hits give low values
  normalized growth: 0.959
Locus YOL012C, strain htz1
  normalized growth: 0.78
Locus YOL147C, strain pex11, hits give low values
  normalized growth: 0.961
Locus YOR001W, strain rrp6, hits give low values
  normalized growth: 0.991
Locus YOR061W, strain CKA2, hits give low values
  normalized growth: 0.983
Locus YOR069W, strain VPS5, hits give low values
  normalized growth: 0.992
Locus YOR070C, strain gyp1, hits give low values
  normalized growth: 0.952
Locus YOR080W, strain dia2, hits give low values
  normalized growth: 0.992
Locus YOR083W, strain WHI5, hits give low values
  normalized growth: 0.977
Locus YOR106W, strain vam3, hits give low values
  normalized growth: 0.972
Locus YOR136W, strain idh2, hits give low values
  normalized growth: 0.979
Locus YOR144C, strain elg1, hits give low values
  normalized growth: 0.957
Locus YOR184W, strain ser1, hits give low values
  normalized growth: 0.715 (active)
Locus YOR231W, strain MKK1, hits give low values
  normalized growth: 0.936
Locus YOR265W, strain rbl2, hits give low values
  normalized growth: 0.986
Locus YOR270C, strain vph1, hits give low values
  normalized growth: 0.905
Locus YOR290C, strain snf2, hits give low values
  normalized growth: 0.938
Locus YOR316C, strain cot1, hits give low values
  normalized growth: 0.983
Locus YPL051W, strain arl3, hits give low values
  normalized growth: 0.945
Locus YPL078C, strain atp4, hits give low values
  normalized growth: 0.979
Locus YPL106C, strain sse1, hits give low values
  normalized growth: 0.942
Locus YPL240C, strain hsp82, hits give low values
  normalized growth: 0.985
Locus YPL256C, strain CLN2, hits give low values
  normalized growth: 0.92
Locus YPR119W, strain clb2, hits give low values
  normalized growth: 0.979
Locus YPR141C, strain kar3, hits give low values
  normalized growth: 0.977
Locus YPR163C, strain tif3, hits give low values
  normalized growth: 0.938
Locus YPR167C, strain met16, hits give low values
  normalized growth: 0.973
Strain wtn01, hits give low values
  normalized growth: 0.952
